# VDR inhibitor: blocks the human vitamin D receptor; Potency, µM, inactives show max response, negative = inhibition, hits mostly inhibitors; P11473; 400,000 compounds, 0.93% hits; VDR-SRC2-3 peptide fluorescence polarization, 2 h
# Target sequence (P11473 whole entry, looked up): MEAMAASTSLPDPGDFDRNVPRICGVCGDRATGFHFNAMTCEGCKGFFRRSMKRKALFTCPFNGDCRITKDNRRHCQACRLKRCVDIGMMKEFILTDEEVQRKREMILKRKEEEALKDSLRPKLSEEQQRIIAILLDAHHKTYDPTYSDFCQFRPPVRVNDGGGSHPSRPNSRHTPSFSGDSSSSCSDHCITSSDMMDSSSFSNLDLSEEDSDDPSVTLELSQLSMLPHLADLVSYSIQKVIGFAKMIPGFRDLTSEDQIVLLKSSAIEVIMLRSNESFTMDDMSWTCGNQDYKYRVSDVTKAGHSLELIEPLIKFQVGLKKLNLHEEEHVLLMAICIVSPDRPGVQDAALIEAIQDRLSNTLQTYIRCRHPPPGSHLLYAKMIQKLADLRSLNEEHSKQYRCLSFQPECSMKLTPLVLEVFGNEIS
#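 Fluorescence polarization assay of small-molecule disruption of VDR binding to coregulator peptide SRC2-3. Compounds and controls pin-transferred, then read after 2 h incubation at ambient room temperature.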
# DT40 TDP1 no CPT: qHTS for Inhibitors of human tyrosyl-DNA phosphodiesterase 1 (TDP1): qHTS in cells in absence of CPT | Potency, µM (top dose mostly 46.2 µM), for the others: top-dose activity change, negative = growth inhibition, usual class: inhibitors | AID 686978, 2013 | DT40 Tdp1-/- hTDP1 cells, no CPT, ATP luminescence, 48 h | 420,000 compounds, 15% hits; further: nearly all actives have a fitted effect of over 55% in size
#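 Growth kinetics read by CellTiter-Glo luminescence after ≥48 hr at 37 °C. Cells: DT40 Tdp1-/- stably carrying human TDP1, 400 per well, compound exposure in the absence of CPT (DMSO vehicle).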
# GCN5L2 inh: blocks human GCN5L2 histone acetyltransferase; Q92830; Potency, µM (titrated, usually from 58.9 µM), for the others: top-dose activity change, negative = inhibition, hits mostly inhibitors; 390,000 compounds, 0.21% hits; GCN5L2 HAT assay, ThioGlo1 CoA-SH fluorescence
#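 qHTS, 1536-well. 20nM enzyme, pH 7.5 HEPES/EDTA/Tween-20 buffer; 15 min compound preinc., RT. Start: 75uM H3(1-25), 70uM AcCoA, 50uM ThioGlo1. Read Ex340/Em540 at t=0 (autofluorescence flag) and t=20 min.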
# DT40 TDP1 CPT: DT40-hTDP1 cell growth loss with CPT | chicken DT40 Tdp1-/-;hTDP1 cells + 20 nM CPT, ATP luminescence, 48 h | Potency, µM (highest dose often 46.2 µM), for inactives: at the top dose activity change, negative = growth inhibition, hits mostly inhibitors | 420,000 compounds, 12% hits; further: nearly all actives have a fitted effect of over 55% in size
#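 Cell growth measured by CellTiter-Glo luminescence after a minimum 48 h, 37 C compound exposure with 20 nM CPT in Tdp1-knockout DT40 cells stably expressing hTDP1, seeded 400/well; qHTS titration format.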
# PLK1 PBD inh: inhibitors of human PLK1 polo-box domain binding. P53350. Plk1 PBD binding of FITC phosphopeptide, fluorescence polarization. Potency, µM, inactives show max response, negative = inhibition, most hits filed as inhibitors. 360,000 compounds, 2.8% hits. AID 720504; further: series mostly up to about 57 µM; nearly all actives have a fitted effect of over 65% in size
# TDP1 inh: TDP1 (human) enzyme inhibition; Q9NUW8; recombinant TDP1, AlphaScreen DNA substrate cleavage; Potency, µM (series often up to 130 µM), without a hit: at the highest dose activity change, negative = inhibition, usual class: inhibitors; 350,000 compounds, 0.28% hits; AID 485290; further: nearly all actives have a fitted effect of over 40% in size
#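 Recombinant E. coli-expressed Tdp1 (1 nM) preincubated with compound 15 min at RT, then 5'-biotin/3'-phosphotyrosine-FITC DNA substrate (15 nM) added for 5 min. AlphaScreen beads (10 ug/ml) added, 10 min RT; tyrosine-FITC cleavage read as signal loss.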
# An asterisk follows results filed as active; ? = inconclusive; . = no result shown; ! = not confirmed by another sample; [ ] = dose if it differs, or a comment. In the library only some 18% were active in any assay of this set; here they are far more common. The call rests on the fitted dose curve; in most records, active means well fitted curve in the direction sought with a large enough effect; inconclusive means small, poorly fitted or top-dose-only effect, or another doubt; inactive means no such curve, though single readings can be large; an effect the other way counts as inactive or inconclusive. On the % scale 0 is the no-effect control and ±100 the full control effect; potency means the concentration at half of the fitted maximal effect.
SMILES,VDR inhibitor,DT40 TDP1 no CPT,GCN5L2 inh,DT40 TDP1 CPT,PLK1 PBD inh,TDP1 inh
COc1ccc(OCC(O)Cn2c(=N)n(Cc3ccccc3)c3ccccc32)cc1 (centres undefined),8.0%,6.51µM*,-1.7%,?,-11.4%,5.2%
CC(C)(C)C(=O)Nc1cccc(-c2nc3ccccc3[nH]2)c1,15.8%,?,8.4%,?,-3.4%,2.9%
CC(OC(=O)c1ccc(O)cc1)C(=O)Nc1nc(-c2ccccc2)cs1 (centres undefined),-7.1%,?,-5.4%,?,-2.4%,3.5%
COc1cccc(CNC(=S)Nc2cc(C)ccc2C)c1,2.3%,25.9µM*,-13.4%,18.4µM*,-5.7%,4.9%
COCCn1c(SCC(=O)Nc2cccc(C)c2C)nc2c(oc3ccccc32)c1=O,-12.0%,-13.2%,0.5%,-13.0%,.,2.0%
Cc1c2c(nc3ccccc13)CCC(C(C)(C)C)C2 (centres undefined),-7.3%,?,-12.4%,?,0.2%,2.5%
CC(C)CC(=O)n1sc(NC(=O)c2ccccc2)nc1=O,44.7µM*,20.6µM*,-5.7%,14.6µM*,-6.7%,4.9%
COc1ccc(C(=O)N2CCN(S(=O)(=O)c3ccc4c(c3)OCCO4)CC2)cc1OC,-1.0%,-16.6%,0.7%,-24.7%,2.0%,-0.1%
O=C(NCc1ccccc1)C1=C[C@@H](c2ccc3c(c2)OCO3)C[C@@H](OCc2ccc(CO)cc2)O1,-0.1%,?,.,?,0.8%,.
CC(C)c1nc(SCC(=O)Nc2nccs2)c2ccccc2n1,4.1%,-28.6%,-8.2%,-24.9%,-6.1%,-20.5%
CC1(OC(=O)C2CCCC2)C(=O)C=C2C=C(c3ccsc3)N(CC3CC3)C=C2C1=O (centres undefined),-20.6%,?,-14.9%,-12.6%,-28.7%,6.8%[12.3 µM]
Cc1cccc(OC(=O)c2cc(-c3ccc4c(c3)OCCO4)on2)c1,-2.0%,-16.0%,-26.0%,-14.9%,.,-5.7%
CCOC(=O)N1CCN(Cc2nc3cc(NC(=O)c4ccc(F)cc4)ccc3n2C(C)C)CC1,1.9%,1.03µM*,-8.0%,0.92µM*,.,1.6%
COc1ccc(-c2csc3ncnc(N4CCN(C(=O)c5ccco5)CC4)c23)cc1,-10.8%,?,-10.9%,23.1µM*,-15.3%,3.7%
Cc1c(C(=O)Nc2ccc(F)cc2F)nnn1-c1ccccc1Br,13.8%,13µM*,-6.2%,10.3µM*,.,8.6%
CC(=O)c1cc(O)c2ccccc2c1O,31.6µM*,4.61µM*,?,14.6µM*,5.32µM*,9.6%
Cc1cccc(NC(=O)CN(c2ccc(C(C)C)cc2)S(=O)(=O)c2c(C)nn(C)c2C)n1,7.2%,?,-10.8%,-5.4%,-1.9%,5.2%
O=C(c1cc(S(=O)(=O)N2CCOCC2)ccc1F)N1CCCc2ccccc21,-6.2%,?,-1.2%,?,-7.3%,6.2%
Cc1ccc(-c2nc(C(=O)NCCCN3CCOCC3)cc3c2[nH]c2ccccc23)cc1,-10.1%,3.26µM*,-4.6%,3.26µM*,-4.5%,.
COc1ccc(C(=O)Nc2cccc(C(=O)NCc3ccccc3)c2)cc1,-17.1%,?,8.8%,20.6µM*,-9.4%,-2.7%
COc1ccc([N+](=O)[O-])cc1NS(=O)(=O)c1ccc(Cl)c(C(=O)Nc2sc3c(c2C#N)CCCCC3)c1,.,.,-8.6%,.,.,-1.2%
CCCc1cc(=O)oc2cc(C)c3c(-c4ccccc4)coc3c12,4.1%,?,-6.7%,?,.,-11.0%
COc1cc(CNc2ccc(N3CCCCC3)cc2)ccc1OCC(=O)NC(C)(C)C,7.8%,23.1µM*,-6.6%,?,-0.4%,11.0%
COc1ccccc1C(=O)N1CCCC(C)(C(=O)NS(=O)(=O)C2CC2)C1 (centres undefined),.,1.64µM*,.,?,-4.2%,.
FC(F)Oc1ccc(-n2cc(-c3ccccc3)[n+]3c2CCCCC3)cc1,-5.3%,5.8µM*,-4.5%,5.17µM*,-12.9%,0.0%
SMILES,VDR inhibitor,DT40 TDP1 no CPT,GCN5L2 inh,DT40 TDP1 CPT,PLK1 PBD inh,TDP1 inh
COc1ccc(C#Cc2cnc3c(c2)C(=O)N([C@@H](C)CO)C[C@@H](C)[C@@H](CN(C)CC2CCOCC2)O3)cc1,.,20.6µM*,.,18.4µM*,-6.9%,.
COc1ccccc1N1CCN(C(=O)c2cc(-c3cccc(Cl)c3)on2)CC1,16.4%,12.6µM*,14.5%,?,-2.6%,0.9%
O=C(c1cc(C(F)(F)F)cc(C(F)(F)F)c1)N1CCC2(CC1)CCN(c1ccccn1)CC2,-14.4%,20.6µM*,-13.3%,20.6µM*,.,.
COc1cccc(C(=O)Nc2ccc(Cl)c(C(F)(F)F)c2)c1,-6.0%,?,0.2%,?,-6.2%,-1.1%
Cc1ccc(C2CC(=O)c3cnc(N4CCc5ccccc5C4)nc3C2)cc1 (centres undefined),-7.0%,18.4µM*,-13.3%,?,-8.8%,3.0%
CCn1c([N+](=O)[O-])nc2c1c(=O)[nH]c(=O)n2C,4.4%,1.84µM*,-12.4%,2.31µM*,-17.4%,3.7%
CCn1c(C(=O)N2CCC(C(=O)N3CCN(c4ccc(OC)cc4)CC3)CC2)cc2sccc21,-0.8%,13µM*,-1.2%,9.2µM*,.,5.9%
COc1ccc(C2=Cc3ccccc3C(CC(=O)C3CC3)N2c2ccc(C#CCCO)cc2)cc1 (centres undefined),.,?,.,?,-8.3%,.
O=c1c2sc3ccccc3c2n(Cc2cccc(C(F)(F)F)c2)c(=O)n1Cc1ccco1,6.5%,?,3.3%,?,.,3.8%
COc1ccc(OC)c(CNC(=O)c2cc3cc4ccc(OC)cc4nc3o2)c1,-7.3%,-8.2%,-4.2%,27.2%,.,4.7%
c1ccc2c(c1)-c1nc3ccccc3cc1C2N1CCCCC1 (centres undefined),.,16.4µM*,.,16.4µM*,2.0%,.
CCc1cccc(NS(=O)(=O)c2c(C)[nH]c(=O)[nH]c2=O)c1,0.6%,10.6%,-8.9%,13.8%,-0.9%,5.2%
CN(C(=O)Cn1c(=O)n(CCC(=O)NCc2ccc3c(c2)OCO3)c(=O)c2sccc21)c1ccccc1,6.1%,-1.4%,-3.8%,-16.2%,.,0.9%
Cc1cccc(NC(=O)CSc2ncnc3sc(C)cc23)c1,14.7%,-21.4%,-5.0%,-26.2%,-14.3%,-8.0%
